# Screens from PubChem.
# This excerpt belongs to a sample that is enriched for hits.
# AMA1 RON2 block = qHTS for Inhibitors of AMA1-RON; Towards Development of Antimalarial Drug Lead: Primary Screen; AlphaScreen AMA1-biotinylated RON2 peptide binding; Potency, µM (top dose mostly 58.2 µM), inactives show top-dose activity change, negative = inhibition, most hits filed as inhibitors; actives 0.2% (n = 360,000);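 note: potency is the fitted concentration of half-maximal effect; 0% = vehicle wells and -100% = peptide control; nearly all actives have a fitted effect of over 45% in size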
#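 AMA1 (3D7) with his tag at 25 nM final met compounds first, then biotinylated RON2 peptide at 25 nM; detection used donor plus acceptor beads, 10 µg/mL apiece, read by AlphaScreen after 30 min at room temperature.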
# AmpC detergent = qHTS Inhibitors of AmpC Beta-Lactamase (assay with detergent); AmpC hydrolysis of nitrocefin, absorbance 480 nm, 0.01% Triton; AID 485294, 2010; Potency, µM (titrated, usually from 114 µM), for inactives: at the top dose activity change, negative = inhibition, actives largely listed as inhibitors; P00811; actives 0.041% (n = 370,000);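 note: potency is the fitted concentration of half-maximal effect; 0% = no-compound wells and -100% = no-enzyme wells; nearly all actives have a fitted effect of over 25% in size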
# Target sequence (P00811 whole entry, looked up): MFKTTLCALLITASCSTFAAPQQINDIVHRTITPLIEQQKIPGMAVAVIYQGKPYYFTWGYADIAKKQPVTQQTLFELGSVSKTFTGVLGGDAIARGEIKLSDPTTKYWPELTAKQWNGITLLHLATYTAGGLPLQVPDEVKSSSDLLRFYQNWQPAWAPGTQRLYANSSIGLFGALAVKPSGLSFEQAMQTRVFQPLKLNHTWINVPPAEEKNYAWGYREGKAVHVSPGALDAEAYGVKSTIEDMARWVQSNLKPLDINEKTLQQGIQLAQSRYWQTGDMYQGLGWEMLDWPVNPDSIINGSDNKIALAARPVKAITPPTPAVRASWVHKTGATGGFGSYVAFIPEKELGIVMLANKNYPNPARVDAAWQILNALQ
#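 20 mM phosphate pH 7.0 + 0.01% (detergent screen) or 0.0001% Triton X-100; 5.3 nM AmpC reagent; cpd preinc 15 min RT; nitrocefin (800 uM stock) to start; A480 q20 s × 4 min; Activity was normalised to no-enzyme and no-compound control wells.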
# AmpC no deterg = qHTS Inhibitors of AmpC Beta-Lactamase (assay without detergent). P00811. AmpC nitrocefin hydrolysis, absorbance 480 nm, 0.0001% Triton. Potency, µM (highest dose often 57.1 µM), for the others: at the top dose activity change, negative = inhibition, most hits filed as inhibitors. actives 0.52% (n = 330,000);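 note: potency is the fitted concentration of half-maximal effect; plate controls were no compound for no effect and no enzyme for full effect; nearly all actives have a fitted effect of over 20% in size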
#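 AmpC (5.3 nM in the dispensed reagent) in 20 mM phosphate pH 7.0 with 0.01% (detergent screen) or 0.0001% Triton X-100 was preincubated with compounds for 15 min at room temperature. Nitrocefin was then added from an 800 uM solution, and hydrolysis was followed at 480 nm.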
# SARS PLP yeast = qHTS of Yeast-based Assay for SARS-CoV PLP; S. cerevisiae expressing SARS-CoV PLpro, growth rescue; Potency, µM (series often up to 32.9 µM), for the others: at the top dose activity, positive = growth rescue, usual class: activators; actives 0.19% (n = 330,000); AID 485353, 2010; calls by dose curve; note: potency is the fitted concentration of half-maximal effect; 0% is about no effect; nearly all actives have a fitted effect of over 55% in size
# Shiga inhibitor = A qHTS for Small Molecule Inhibitors of Shiga Toxin | Vero cells, Shiga toxin protein synthesis inhibition reporter | inhibition, % at 38.7 µM | actives 9.2% (n = 290,000) | AID 2315, 2010; in the data active = inhibition mostly above about 28%, no sharp cut-off; inactive = mostly below about 43%; note: 0% is about no effect
# CHX counter = Cycloheximide Counterscreen for Small Molecule Inhibitors of Shiga Toxin | cell reporter, cycloheximide protein synthesis inhibition counterscreen | max response, % | actives 12% (n = 300,000); in the data active = max response mostly above about 13%, no sharp cut-off; inactive = mostly below about 14%; note: read at 38.3 µM for the half of the compounds with a filed dose; 0% is about no effect
# Numbers without * were called inactive; ? = inconclusive; / = no result shown; ! = not active in a repeat; [ ] = another dose, or the depositor's remark. Unless noted, calls come from the whole dose curve; as a rule, active = well fitted curve in the direction sought with a large enough effect; inconclusive = small, poorly fitted or top-dose-only effect, or another doubt; inactive = no such curve, though single readings can be large; an effect the other way counts as inactive or inconclusive.
SMILES,AMA1 RON2 block,AmpC detergent,AmpC no deterg,SARS PLP yeast,Shiga inhibitor,CHX counter
CCn1c(/C=N/c2nc3ccccc3n2C)nc2ccccc21,9%,2%,-19%,-7%,24,13*
O=C(/C=C/c1ccccc1)Nc1cccc(C(=O)NCCCc2ccccc2)c1,3%,/,/,/,/,/
O=C(/C=C/c1ccccc1)NC(N1CCOCC1)C(Cl)(Cl)Cl (stereo not given),4%,2%,-15%,1%,42,30*
COc1ccc(NC(=O)N2CCC(C(=O)c3ccc4c(c3)OCCO4)CC2)cc1,2%,4%,-11%,-4%,25,21*
O=S(=O)(Cc1ccccc1)Nc1cccc(Br)c1,-2%,-6%,-40%,-1%,2,-1
Fc1ccc(-n2nnc(-c3cccnc3)n2)cc1,4%,6%,-3%,-1%,70*,42*
C/C(=N/NC(=O)c1ccccc1)C(=O)O,13%,-6%,-42%,-1%,74*,42*
Fc1cccc(Nc2nc(Cl)nc(Cl)n2)c1,10%,-5%,-23%,0%,33,-4
O=C(Nc1ccc2nc(SCC(=O)N3CCc4ccccc43)sc2c1)c1ccc(Cl)cc1,/,20%,/,/,/,/
CN(c1ccc(O)cc1)S(=O)(=O)c1ccc2ccccc2c1,4%,-5%,-52%,-8%,77*,24*
O=C(Nc1nc2cc3c(cc2s1)OCO3)C1CCCCC1,-5%,-4%,?,0%,108*,89*
COc1cccc(NC(=O)c2oc3ccccc3c2NC(=O)c2ccc(F)c(F)c2)c1,/,19%,/,/,/,/
COc1ccc(CCNC(=O)CSCc2nc(-c3cccc(C)c3)oc2C)cc1OC,/,-11%,/,/,/,/
O=[N+]([O-])c1ccc2nc(-c3ccc(Cl)cc3)n(OCc3ccccc3)c2c1,-15%,?,-20%,0%,96*,35*
NC(=O)Cn1cc(/C=N\NS(=O)(=O)c2ccc(Cl)cc2)c2ccccc21,-1%,5%,21%,1%,-9,-2
Oc1ccc(-c2n[nH]c(=S)n2-c2ccc3c(c2)OCCO3)cc1,52%,-7%,-31%,24%,59*,37*
O=C1CCC(/C=C/c2ccccc2)=NN1Cc1ccccc1Cl,-8%,3%,-1%,-2%,-19,-3
Cn1nc(C(F)(F)F)c2cc(C(=O)Nc3ccc(F)cc3)sc21,-20%,0%,-33%,-2%,-1,1
CSc1ccc(CN(C)C(=O)c2cc3ccccc3o2)cc1,-10%,3%,-8%,0%,87*,39*
N#Cc1c(/N=C/c2cccnc2)sc2c1CCCC2,-27%,-5%,-28%,-1%,15,-1
COc1ccc(N(CC(=O)Nc2cc(C)on2)S(=O)(=O)c2cc(C)ccc2C)cc1,3%,?,-32%,-3%,-10,-3
COC(=O)C(CCSC)NC(=O)c1cc2c(n(-c3ccccc3)c1=O)CCCC2=O (stereo not given),-15%,9%,-18%,0%,38,16*
Clc1ccc(Oc2nnnn2-c2ccccc2)cc1,9%,?,-27%,-3%,27,15
COc1cc(N)ccc1-c1cc2ccccc2oc1=O,-2%,-4%,-20%,3%,27,10
CCOc1cccc2cc(-c3nnc(NCc4ccco4)s3)c(=O)oc12,-1%,-1%,-25%,2%,40*,23
SMILES,AMA1 RON2 block,AmpC detergent,AmpC no deterg,SARS PLP yeast,Shiga inhibitor,CHX counter
COc1cccc(Oc2nnnn2-c2ccccc2)c1,8%,3%,-10%,1%,146,33*
COc1ccc(CN2CCCN(CC(=O)Nc3ccc(Br)cc3F)S2(=O)=O)cc1,/,0%,/,/,/,/
COc1ccc(COc2cc(-c3cccc(OC)c3)nc3ccc(N)cc23)cc1,-9%,0%,-6%,3%,61*!,37*!
COc1ccc(NC(=O)c2cc(-c3ccco3)on2)cc1,-5%,2%,-28%,0%,89*,61*
Cc1ccc(-c2nnc(-c3cccc4ccccc34)o2)cc1,24%,/,/,/,/,/
O=C(CN1C(=O)c2ccccc2C1=O)Nc1nnc(C2CCCO2)s1 (stereo not given),36%,-10%,-18%,6%,-20,-5
COc1ccc(NC(=S)NCc2ccc(Cl)cc2)c(OC)c1,6%,-13%,-20%,-2%,/,15*
CCOC(=O)c1cnc(SCC(=O)c2ccc(C)cc2)nc1N,-2%,4%,-13%,25%,-2,-3
Cc1ccccc1OCCNc1ccc(C(F)(F)F)cc1[N+](=O)[O-],?,-5%,-15%,-11%,49,20*
S=C(NCCc1ccccc1)N/N=C/c1cccs1,46%,/,/,/,/,/
CC(C)C[C@@H](CSc1ccccc1)N1CCN(C)CCC1=O,-3%,-10%,30%,-9%,24,18*
C/C(=N\Nc1nc(C)cc(-c2ccccc2)n1)c1ccc(O)cc1,24%,?,-24%,-5%,26*,21*
COc1cc(C)cc2c1OC(c1ccccc1)CC2=O (stereo not given),6%,/,/,/,/,/
COc1cc(C(=O)N2CCN(c3ccccc3)CC2)c2ccccc2n1,-8%,/,/,/,/,/
COc1ccc(C(=O)OC(C)CN2CCN(C)CC2)cc1 (stereo not given),-9%,-14%,-8%,0%,36,12*
NC(=O)C1CCN(CC(=O)c2c[nH]c3ccc(F)cc23)CC1,-13%,10%,0.14µM*,2%,-4,2
O=C(/C=C/Nc1ccc(F)cc1)c1ccc(Br)cc1,-4%,-6%,-7%[2.29 µM],1%,116*,30*
COc1ccccc1NC(=S)NC(C)=O,-3%,-1%,-4%[2.29 µM],-1%,-9,-2
COc1ccc(N2CCN(C(=O)CCc3nnc4ccc(N5CCC(C)CC5)nn34)CC2)cc1,-1%,4%,168%,2%,2,-2
CC(C)(C)c1ccc(S(=O)(=O)NNC(=O)c2cc3ccccc3[nH]2)cc1,5%,0%,-26%,-10%,54*,27*
CN1C(=O)NC(c2ccc([N+](=O)[O-])cc2)C2=C1CC(C)(C)CC2=O (stereo not given),-15%,-7%,-7%,3%,-12,-7
CCOC(=O)C1CCCN(Cc2cc(=O)oc3cc(C)c(C)cc23)C1 (stereo not given),1%,-1%,24%,-4%,28,37*
